# Experimental data taken from PubChem BioAssay (EPA / NIEHS).
# Inconclusive results are not listed. Activity calls are given as the source filed them. How the source made its calls, unless noted: active means hit-call score of the fitted dose curve at least 0.9, where 1 is the maximum; inconclusive means response in the unintended direction; inactive means score below 0.9.
# Key:
# [1] = tested on: Sodium/Iodide Symporter (NIS), SLC5A5 (gene 6528); assay: CPHEA_Stoker_NIS_Inhibition_RAIU: CPHEA's Radioactive Iodide Uptake (RAIU) Assay for Sodium/Iodide Symporter (NIS) Inhibition, Stoker and Laws Labs (AID 2283841)
# Procedure, shortened: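 Iodide uptake read as CPM of intracellular 125I (final 329 pM) after 2 h room-temperature exposure in HEPES-buffered HBSS, pH 7.4. Human NIS-expressing HEK293T cells; six concentrations 0.001–100 uM, 0.5% DMSO, normalised to DMSO wells.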
# [2] = CPHEA_Stoker_NIS_Cytotoxicity: Cytotoxicity Assessment for CPHEA's Radioactive Iodide Uptake (RAIU) Assay for Sodium/Iodide Symporter (NIS) Inhibition, Stoker and Laws Labs (AID 2283897);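 on AC50: active means loss of ATP signal versus DMSO meaning cytotoxicity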
# Procedure, shortened: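 CellTiter-Glo ATP luminescence gauged viability in HEK293T cells expressing human NIS after 2 h chemical exposure. Concentrations ran 0.001–100 uM in 0.5% DMSO; DMSO served as baseline for the loss-of-signal fit.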
# [3] = CEETOX_H295R_11DCORT_noMTC: CeeTox H295R High-throughput Steroidogenesis Assay for 11-Deoxycortisol (11DCORT), maximum tolerated concentration (MTC) filtered results only (AID 2283911; active means hit-call score of the fitted dose curve at least 0.9, where 1 is the maximum; inactive means score below 0.9); conditions: actives raise or lower the signal
# Procedure, shortened: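 H295R, OECD 456-based; 10 uM forskolin 48 h → compound (0.1% DMSO) 48 h → medium extracted, 11DCORT by LC-MS/MS. Gain/loss vs DMSO control, all concentrations kept regardless of MTT viability.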
# [4] = CEETOX_H295R_OHPREG_noMTC: CeeTox H295R High-throughput Steroidogenesis Assay for OH-Pregnenolone (OHPREG), maximum tolerated concentration (MTC) filtered results only (AID 2283912; active means hit-call score of the fitted dose curve at least 0.9, where 1 is the maximum; inactive means score below 0.9); conditions: actives raise or lower the signal
# Experimental: (§1) CEETOX_H295R is a cell-based, multiplexed-readout assay that uses H295R, a human adrenal gland cell line, with measurements taken at 48 hours after chemical dosing in a 96-well plate.CEETOX_H295R_OHPREG_noMTC is one of 12 assay component(s) measured or calculated from the CEETOX_H295R assay (11 hormones and 1 viability assay). It is designed to make measurements of hormone induction, a form of inducible reporter, as detected with absorbance signals by HPLC-MS-MS technology. The concentrations for these components have not been pre-filtered for the maximum tolerated concentration (MTC) based on the MTT assay (_noMTC).Data from the assay component CEETOX_H295R_OHPREG_noMTC was analyzed into 1 assay endpoint. This assay endpoint, CEETOX_H295R_OHPREG_noMTC, was analyzed with bidirectional fitting relative to DMSO as the negative control and baseline of activity. […]
# (§2) Cell culture and media preparation procedures were conducted in accordance with OECD Test No. 456 guidelines, with minor modifications. […] For steroid quantification, media samples were shipped to OpAns, LLC (Durham, NC) on dry ice, and samples were thawed to room temperature prior to liquid-liquid extraction. […] Steroid hormones were separated by HPLC, eluted using a reverse phase C18 gradient with electrospray positive ionization, followed by quantification by tandem mass spectrometry (MS/MS). […]
# [5] = CEETOX_H295R_OHPROG_noMTC: CeeTox H295R High-throughput Steroidogenesis Assay for OH-Progesterone (OHPROG), maximum tolerated concentration (MTC) filtered results only (AID 2283914; active means hit-call score of the fitted dose curve at least 0.9, where 1 is the maximum; inactive means score below 0.9); conditions: actives raise or lower the signal
# Procedure, shortened: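 H295R cells prestimulated 48 h with 10 uM forskolin, then exposed 48 h to chemical (0.1% DMSO final). 17alpha-hydroxyprogesterone in medium quantified by HPLC-MS/MS after MTBE extraction; bidirectional fitting versus DMSO, concentrations not MTC-filtered.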
# [6] = CEETOX_H295R_CORTISOL_noMTC: CeeTox H295R High-throughput Steroidogenesis Assay for Cortisol, maximum tolerated concentration (MTC) filtered results only (AID 2283916; active means hit-call score of the fitted dose curve at least 0.9, where 1 is the maximum; inactive means score below 0.9); conditions: actives raise or lower the signal
# Procedure, shortened: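 H295R human adrenal cells prestimulated 48 h with 10 uM forskolin, then exposed 48 h to chemical in 0.1% DMSO; cortisol in medium quantified by HPLC-MS/MS; bidirectional fit vs DMSO baseline, concentrations not MTT-filtered for MTC.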
# [7] = CEETOX_H295R_CORTIC_noMTC: CeeTox H295R High-throughput Steroidogenesis Assay for Corticosterone (CORTIC), maximum tolerated concentration (MTC) filtered results only (AID 2283917; active means hit-call score of the fitted dose curve at least 0.9, where 1 is the maximum; inactive means score below 0.9); conditions: actives raise or lower the signal
# Procedure, shortened: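 H295R adrenal cells pre-stimulated 48 h with 10 uM forskolin, then exposed 48 h to chemical in 0.1% DMSO; corticosterone in medium quantified by HPLC-MS/MS, fitted bidirectionally versus DMSO without MTT-based concentration filtering.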
# [8] = CEETOX_H295R_DOC_noMTC: CeeTox H295R High-throughput Steroidogenesis Assay for DOC, maximum tolerated concentration (MTC) filtered results only (AID 2283918; active means hit-call score of the fitted dose curve at least 0.9, where 1 is the maximum; inactive means score below 0.9); conditions: actives raise or lower the signal
# Experimental: as §1, with “plate.CEETOX_H295R_DOC_noMTC” for “plate.CEETOX_H295R_OHPREG_noMTC”, “CEETOX_H295R_DOC_noMTC” for “CEETOX_H295R_OHPREG_noMTC”, “CEETOX_H295R_DOC_noMTC,” for “CEETOX_H295R_OHPREG_noMTC,”
# as §2
# [9] = CEETOX_H295R_ESTRADIOL_noMTC: CeeTox H295R High-throughput Steroidogenesis Assay for Estradiol, maximum tolerated concentration (MTC) filtered results only (AID 2283919; active means hit-call score of the fitted dose curve at least 0.9, where 1 is the maximum; inactive means score below 0.9); conditions: actives raise or lower the signal
# Procedure, shortened: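 H295R human adrenal cells pre-stimulated 48 h with 10 uM forskolin, then exposed 48 h to chemical (0.1% DMSO final). Estradiol in medium measured by HPLC-MS/MS after MTBE extraction and dansyl derivatization; bidirectional fit versus DMSO, concentrations not MTT-filtered.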
# [10] = CEETOX_H295R_ANDR_noMTC: CeeTox H295R High-throughput Steroidogenesis Assay for Androstenedione (ANDR), maximum tolerated concentration (MTC) filtered results only (AID 2283915; active means hit-call score of the fitted dose curve at least 0.9, where 1 is the maximum; inactive means score below 0.9); conditions: actives raise or lower the signal
# Procedure, shortened: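 H295R cells, passage 10 or below, prestimulated 48 h with 10 uM forskolin, then exposed 48 h to chemical in 0.1% DMSO. Medium androstenedione extracted with MTBE, quantified by HPLC-MS/MS; concentrations not MTC-filtered; bidirectional fit versus DMSO.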
compound,measurement,setting,value
Oc1cc2ccccc2c2ccccc12,outcome,[1],inactive
same,outcome,[2],inactive
FC(F)(I)C(F)(F)C(F)(F)C(F)(F)C(F)(F)C(F)(F)I,AC50,[1],5.79 µM (active)
O=C(O)c1ccccc1C(c1ccc(O)cc1)c1ccc(O)cc1,outcome,[1],inactive
same,outcome,[2],inactive
CN1CCN(c2ccccc2/C=C2\SCCN(c3ccc(Cl)c(Cl)c3)C2=O)CC1,outcome,[2],inactive
c1ccc2c(c1)Cc1ccccc1-2,outcome,[1],inactive
same,outcome,[2],inactive
same,outcome,[3],inactive
same,outcome,[4],inactive
same,outcome,[5],inactive
same,outcome,[6],inactive
same,outcome,[7],inactive
same,outcome,[8],inactive
same,outcome,[9],inactive
c1ccc2c(c1)ccc1ccccc12,outcome,[2],inactive
CC(C)(C)c1ccc(O)c(C(C)(C)C)c1,AC50,[1],50 µM (active)
same,AC50,[2],9.92 µM (active)
O=C(O)Cc1cc(I)c(Oc2cc(I)c(O)c(I)c2)c(I)c1,outcome,[1],inactive
same,outcome,[2],inactive
O=C1OC2(c3ccccc31)c1cc(Br)c(O)c(Br)c1Oc1c2cc(Br)c(O)c1Br,AC50,[1],14.1 µM (active)
same,outcome,[2],inactive
CC#C[C@]1(O)CC[C@H]2[C@@H]3CCC4=CC(=O)CCC4=C3[C@@H](c3ccc(N(C)C)cc3)C[C@@]21C,outcome,[2],inactive
CC[C@H](c1ccc(O)cc1)[C@@H](CC)c1ccc(O)cc1,AC50,[1],50 µM (active)
same,AC50,[2],9.92 µM (active)
c1ccc2cc3c(ccc4ccccc43)cc2c1,AC50,[1],50 µM (active)
same,outcome,[2],inactive
O=C(OCCOCCOC(=O)c1ccccc1)c1ccccc1,outcome,[1],inactive
same,outcome,[2],inactive
CC[C@H](C)[C@@H](C(=O)O)n1sc2ccccc2c1=O,outcome,[1],inactive
same,outcome,[2],inactive
Cc1cc(CCN2CCN(c3nsc4ccccc34)CC2)cc2c1NC(=O)CC2(C)C,outcome,[1],inactive
same,AC50,[2],9.92 µM (active)
same,AC50,[3],11.2 µM (active)
same,outcome,[4],inactive
same,AC50,[5],0.756 µM (active)
same,outcome,[10],inactive
same,AC50,[6],10 µM (active)
same,AC50,[7],2.65 µM (active)
same,AC50,[8],7.31 µM (active)
same,AC50,[9],3.98 µM (active)
CCCCCCCCCCCCCC[N+](C)(C)C,AC50,[1],19.2 µM (active)
same,outcome,[2],inactive
CCCCCCCCCCCCN1CCCC1=O,outcome,[1],inactive
same,outcome,[2],inactive
ClC1=C(Cl)C(Cl)(Cl)C(Cl)=C1Cl,AC50,[1],19.1 µM (active)
same,outcome,[2],inactive
Cc1oc(-c2ccccc2)nc1CCOc1ccc(C[C@H](Nc2ccccc2C(=O)c2ccccc2)C(=O)O)cc1,AC50,[1],42.5 µM (active)
same,AC50,[2],9.21 µM (active)
CC(=O)NC1(c2cccc(F)c2)CCN(CC[C@@]2(c3ccc(Cl)c(Cl)c3)CN(c3ccccc3)C(=O)CO2)CC1,outcome,[1],inactive
same,outcome,[2],inactive
CC(C)(C)c1cccc(C(C)(C)C)c1O,outcome,[2],inactive
CCC(=C(c1ccc(O)cc1)c1ccc(OCCN(C)C)cc1)c1ccccc1,outcome,[1],inactive
same,outcome,[2],inactive
CC1=C(/C=C/C(C)=C/C=C/C(C)=C/C(=O)O)C(C)(C)CCC1,outcome,[1],inactive
same,outcome,[2],inactive
OCCC(F)(F)C(F)(F)C(F)(F)C(F)(F)C(F)(F)C(F)(F)F,outcome,[1],inactive
NC(=O)N1C(=O)C(C(=O)c2cc(Cl)cs2)c2cc(F)c(Cl)cc21 (stereo not drawn),outcome,[1],inactive
same,outcome,[2],inactive
CCc1ccc(CCOc2ccc(CC3SC(=O)NC3=O)cc2)nc1 (stereo not drawn),outcome,[1],inactive
same,outcome,[2],inactive
CCCCCCCCCCCCc1ccccc1S(=O)(=O)O,outcome,[1],inactive
same,outcome,[2],inactive
